Compounds with a hit are over-represented: about 9% of the library has one in this group of screens.
BAZ2B block = BAZ2B (human) inhibition; AID 504333; Potency, µM (highest dose often 114 µM), inactives show at the highest dose activity change, negative = inhibition, usual class: inhibitors; 360,000 compounds, 4.4% hits; AlphaScreen BAZ2B-H3K14Ac peptide displacement; also: % is scaled to controls: 0 for no effect and ±100 for the full control effect; nearly all actives have a fitted effect of over 60% in size
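Compounds, titrated to a top concentration of 110 uM, were incubated 30 min at room temperature with preformed BAZ2B/acetyl-K14 H3 peptide complex (50 nM each). Proximity signal was measured by AlphaScreen after 20 min with beads.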
HP1b chromo inh = inhibitors of HP1-beta chromodomain binding to methylated histone tails. P83916. AlphaScreen HP1-beta / biotin-H3K9me3 peptide binding. Potency, µM (top dose mostly 114 µM), without a hit: top-dose activity change, negative = inhibition, usual class: inhibitors. 390,000 compounds, 0.56% hits; also: nearly all actives have a fitted effect of over 70% in size
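AlphaScreen: HP1-beta (50 nM) preformed 30 min with biotin-H3(1-18)K9me3 peptide (50 nM) in PBS pH 7.4, 0.01% Tween-20. Compound added for 30 min at RT, then streptavidin donor/nickel chelate acceptor beads (10 ug/mL) for 30 min.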
PLK1 PBD inh = inhibitors of human PLK1 polo-box domain binding; P53350; Plk1 PBD binding of FITC phosphopeptide, fluorescence polarization; Potency, µM, inactives show max response, negative = inhibition, most hits filed as inhibitors; 360,000 compounds, 2.8% hits; also: series mostly up to about 57 µM; % is scaled to controls: 0 for no effect and ±100 for the full control effect; nearly all actives have a fitted effect of over 65% in size
G9a inh = G9a (human) methyltransferase inhibition; Q96KQ7; G9a H3K9 monomethylation, AlphaScreen, 2 h; Potency, µM (top dose mostly 102 µM), for the others: top-dose activity, negative = inhibition, usual class: inhibitors; 350,000 compounds, 8.8% hits; AID 504332; also: % is scaled to controls: 0 for no effect and ±100 for the full control effect; nearly all actives have a fitted effect of over 75% in size
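Readings reflect AlphaScreen signal from monomethyl-H3K9 antibody detection. HMT at 20 nM; substrate b-H3K9 500 nM; cofactor SAM 20 uM; 2 h RT reaction; compounds tested as titrations in qHTS with 15 min preincubation.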
12-LOX inh = inhibitors of human 12S-lipoxygenase ALOX12 | P18054 | purified 12hLO, xylenol orange hydroperoxide absorbance | Potency, µM (titrated, usually from 108 µM), for inactives: at the highest dose activity change, negative = inhibition, usual class: inhibitors | 580,000 compounds, 1.1% hits; also: % is scaled to controls: 0 for no effect and ±100 for the full control effect
Target sequence (P18054 whole entry, looked up): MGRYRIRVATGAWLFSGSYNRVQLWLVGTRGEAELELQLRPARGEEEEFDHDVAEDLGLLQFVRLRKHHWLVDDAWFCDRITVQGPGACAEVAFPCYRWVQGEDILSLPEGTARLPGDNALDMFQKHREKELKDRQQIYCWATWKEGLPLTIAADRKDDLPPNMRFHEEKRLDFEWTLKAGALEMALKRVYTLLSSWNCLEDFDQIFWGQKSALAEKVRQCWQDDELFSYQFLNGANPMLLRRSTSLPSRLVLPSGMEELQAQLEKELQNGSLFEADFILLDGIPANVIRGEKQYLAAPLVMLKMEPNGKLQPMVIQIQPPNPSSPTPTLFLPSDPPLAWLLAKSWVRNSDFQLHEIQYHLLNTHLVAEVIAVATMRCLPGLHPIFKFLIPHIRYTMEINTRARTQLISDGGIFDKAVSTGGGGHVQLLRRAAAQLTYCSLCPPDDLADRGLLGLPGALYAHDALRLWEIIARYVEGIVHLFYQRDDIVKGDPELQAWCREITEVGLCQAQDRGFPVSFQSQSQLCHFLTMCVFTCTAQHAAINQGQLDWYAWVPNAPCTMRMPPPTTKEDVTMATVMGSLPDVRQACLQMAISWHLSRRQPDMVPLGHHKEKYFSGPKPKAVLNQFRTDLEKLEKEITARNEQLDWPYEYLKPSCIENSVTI
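Purified human 12hLO at 150 nM in 25 mM Hepes, 0.01% Triton X-100, pH 7.0, preincubated 15 min at room temperature with compound. Reaction started with 40 uM arachidonic acid, 30 min at room temperature. Hydroperoxide measured by Fe-xylenol orange, 573/405 nm absorbance ratio.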
JMJD2A Tudor inh = JMJD2A Tudor domain (human) inhibition | O75164 | AlphaScreen JMJD2A-Tudor / H3K4me3 peptide binding | Potency, µM (series often up to 114 µM), for inactives: top-dose activity change, negative = inhibition, hits mostly inhibitors | 390,000 compounds, 4.4% hits | AID 504339; also: % is scaled to controls: 0 for no effect and ±100 for the full control effect; nearly all actives have a fitted effect of over 50% in size
* hit, by the source's call; ? = inconclusive; . = not tested or not shown; [ ] = another dose, or the depositor's remark. Calls follow the shape of the dose curve; as a rule, active = well fitted curve in the direction sought with a large enough effect; inconclusive = small, poorly fitted or top-dose-only effect, or another doubt; inactive = no such curve, though single readings can be large; an effect the other way counts as inactive or inconclusive. Potency is read from the fitted curve at half-maximal effect.

SMILES | BAZ2B block | HP1b chromo inh | PLK1 PBD inh | G9a inh | 12-LOX inh | JMJD2A Tudor inh
O=[N+]([O-])c1cc(Br)c(Nc2ccccc2)c([N+](=O)[O-])c1 | 14µM* | ? | 30µM* | 40µM* | 0% | 20µM*
CC(C)(C)C#CCn1c(/C=[N+](\[O-])C2CCCCC2)nc2ccccc21 | 50µM* | 24% | -12% | . | . | ?
CC(=O)Nc1cccc(Oc2nc(-c3ccccn3)nc3ccccc23)c1 | -20% | 23% | -3% | ? | 180% | -27%
Cc1nc2ccc(C(=O)O)cc2c2c1CC(C)S2 (stereo not given) | 71µM* | -33% | ? | ? | -14% | ?
CC(=O)N1CCC(C(=O)N2CCC3(CC2)NC(=O)N(c2ccccc2)N3)CC1 | . | . | . | . | 1.6µM* | .
COCCn1c(C)cc(C(=O)COC(=O)c2cccc(O)c2)c1C | ? | -6% | -9% | ? | 7% | -24%
Cc1ccc(-c2c(C)c(-c3ccc(F)cc3)nc(N)c2C#N)o1 | 20% | 40% | -1% | 13µM* | ? | 6%
O=C1NCc2ccccc2CC12CCCN2Cc1ccccc1Cl (stereo not given) | . | . | . | . | -3%[6.33 µM] | .
CSc1nc2c(c(=O)[nH]c(=O)n2C)n1Cc1ccc(Cl)cc1 | -11% | ? | 6µM* | 25%[0.501 µM] | ? | -22%
Cc1cc(=O)oc2c(CN3CC(C)OC(C)C3)c(O)c(Cl)cc12 (stereo not given) | ? | ? | ? | ? | ? | 79µM*
N#C/C(=C(/O)CSc1n[nH]c(N)n1)c1nc2ccccc2[nH]1 | -32% | 0% | ? | 0%[12.7 µM] | 0% | 1%[11.4 µM]
CCC(Oc1ccccc1)C(=O)NC1CCSC1=O (stereo not given) | -15% | 49% | -11% | 45µM* | 8% | -2%
COc1cccc(/C=N/NC(=O)c2cnccn2)c1OC | -4% | 18% | -2% | 7% | -20% | 20µM*
Cc1nc(Nc2cccc(O)c2)c2oc3ccccc3c2n1 | ? | 62% | -17% | ? | -29% | -19%
Cc1ccc(CCCOC(=O)CN2CCCCC2)cc1 | -7% | 12% | -7% | -4% | 2% | -13%
COc1cccc(-n2c(-c3ccccc3)c[nH]c2=S)c1 | ? | ? | -14% | 1.4µM* | ? | ?
COc1ccc(CC(=O)c2ccc(OC)c(OC)c2)cc1 | 1% | -29% | 5% | 0% | -23% | -26%
COc1cccc(CN(CCC(=O)O)Cc2cccc(OC)c2)c1 | . | . | -7% | . | 18µM* | .
O=S(=O)(NCCc1csc(-c2ccc(F)cc2)n1)c1ccc(F)cc1F | 17% | 31%[57 µM] | . | 19%[59 µM] | ? | 2%
C=CCOc1ccccc1CN1CCC(CO)(CCOc2ccccc2)CC1 | -1% | 42% | 6% | 7% | 5% | -14%
COc1ccc(N2CCN(C(=O)c3cn(C4CCCC4)c(=O)c4c3c3ccccc3n4C)CC2)cc1 | ? | ? | 0% | 32µM* | ? | 14µM*
Cc1c(NC(=O)c2cccc([N+](=O)[O-])c2C)cccc1-c1nc2ccccc2o1 | . | . | . | . | 4% | .
CCCNC(=O)Cn1sc2nc(C)cc(C)c2c1=O | 50µM* | ? | 1.7µM* | . | -26% | 3.2µM*
Cc1cccc(OCc2nc3ccccc3c(=O)n2N)c1 | 4% | -14% | 24µM* | -1%[12.7 µM] | 5% | -11%[11.4 µM]
COc1ccccc1CNC(=O)c1ccc(-c2ccccc2Cl)o1 | ? | 66% | -12% | 28µM* | ? | -3%
O=C(N/N=C/c1ccc(C(=O)O)cc1)C1=NNC(c2ccccc2)(c2ccccc2)C1 | ? | 35% | ? | 0% | -5% | 79µM*
Cc1nn(-c2ccc(F)cc2)c2nc(N)c(C#N)c(-c3ccc(O)c(O)c3)c12 | -2% | -15% | 5% | ? | ? | -21%
COc1ccc(CCN2C(=O)O[C@@H]3CN(S(=O)(=O)N4CCCC4)C[C@@H]32)cc1 | . | . | . | . | 4% | .

Source: PubChem
